About 83,000 compounds went through this panel and 20% of them were active in at least one assay; those are over-represented in the sample as a whole.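 The test compound was applied at a single concentration to cells in 96-well plates for 48 hours, and percent growth was recorded.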 A number with no mark means an inactive call. Active and inactive are the calls of the source. Rule for the calls: active = growth percent below 10; inactive = the rest.

The subject of the assay is MDA-MB-468 breast. The experiment in a line: NCI-60 one-dose screen, 48 h (100 = growth as untreated, 0 = no growth, -100 = all killed). Conditions: 10 µM unless noted.
In the case of `COc1ccccc1CNC(=O)C1c2ccccc2C(=O)N(CC(C)C)C1c1cccs1` (stereo not given), the growth was 65.7%.
In the case of `Nc1n[nH]c2cccc(C#Cc3cccc(C(=O)Nc4ccc(Cl)c(C(F)(F)F)c4)c3)c12` it was 74.4%.
On to `O=C(Nc1cccc(Oc2nnc(Cl)c3ccccc23)c1)Nc1ccc(Cl)c(C(F)(F)F)c1`, for which the growth was -44.8% (active).
In the case of `COc1cc2c(=O)n(CCCN(C)C)c3c4cc5c(cc4ccc3c2cc1OC)OCO5` it was 57.7%; in that of `CCCOC(=O)C1c2cc3c(cc2CC(C)C1C(=O)OCCC)OCO3` (stereo not given), 102%.
As to `CCOC(=O)c1c(-c2ccc(Cl)cc2)c(C#N)c(=O)n(-c2ccccc2CC)c1N`, the growth was 98.9%.
Consider `O=C(Nc1ccc(-n2cc(-c3ccncc3)c(-c3ccc(O)c(Cl)c3)n2)cc1)Nc1cccc(Cl)c1Cl`, for which the growth was 43.5%.
To `O=C(Nc1ccc(/C=C2\SC(=O)N(Cc3ccc(OC(F)(F)F)cc3)C2=O)cc1)c1ccc(Cl)c([N+](=O)[O-])c1` belongs 12.5%; to `O=C(NCc1cn(Cc2cccc(Oc3ccccc3)c2)nn1)c1cccnc1NCc1ccc(Cl)cc1`, 17.3%; to `COC(=O)c1cccc2c1N(C)c1c(cccc1C(=O)OC)CC2`, 124%.
In the case of `COc1ccc(CCN2CCCN3C2=Nc2ccccc2S3(=O)=O)cc1`, the growth is 5.24% (active).
To `COC(=O)c1ccc(C)cc1` belongs 105%; to `O=C(OCC(O)(CO)C(=O)NC12CC3CC(CC(C3)C1)C2)c1ccc(Cl)cc1` (stereo not given), 100%.
`N=C(N)c1ccc(-c2ccc(-c3ccc(Cl)c(Cl)c3)s2)cc1`: the growth is -61.6% (active).
To `COc1ccc2[nH]c(=O)c(CNc3ccc(Nc4nccc(-c5ccc(Cl)cc5)n4)cc3)cc2c1` belongs 88%; to `CC(C)(C)CC(C)(C)n1nnnc1C(Nc1nccs1)c1cc2cccc3ccc4cccc1c4c32` (stereo not given), -33.3% (active); to `NC(=N\N=C\c1ccccc1O)/C(N)=N/N=C/c1ccccc1O`, 74%.
In the case of `CCCNC(=O)Oc1ccc(/C(=C(/C)Cc2ccc(OC)cc2)c2ccc(OCCN3CCCC3)cc2)cc1` it was 69%.
To `c1cc[n+](Cc2ccnc3ccccc23)cc1` belongs 126%; to `Cc1cnc(SCc2ccc(Cl)cc2Cl)nc1Nc1ccc(Cl)c(Cl)c1`, 101%; to `COc1ccc(/C=C/c2nc(NCCCN(C)C)c3ccccc3n2)cc1`, -43.8% (active).
As to `Cc1c(O)c(O)cc2c3c(oc12)CC(c1ccc2c(c1)OCO2)CC3=O` (stereo not given), the growth was 93.2%.
To `COc1cc(NCCCCC(C)N)c2nccc(C)c2c1` (stereo not given) belongs 10.6%.
To `CN1C[C@@H](c2ccc(Cl)cc2)[C@]2(NC(=S)N(c3ccccc3)C2=O)[C@@]12C(=O)NC1C=CC(Br)=C[C@H]12` (stereo not given in full) belongs 67.7%; to `CCOc1ccccc1NC(=O)CCC(=O)OC`, 99.7%; to `C#CCOc1ccc2ncnc(Nc3cccc(CNC(=O)CCl)c3)c2c1`, -3.41% [8.25 µM] (active).
In the case of `COc1ccc(C(=O)Nc2ccc3nc(N4CCCCC4)cc(C)c3c2)cc1OC` it was 73.6%; in that of `COc1cccc2ccc(CC(O)(c3ccccc3)c3ccccc3)nc12`, 46.7%; in that of `C/C(=C(\c1ccc(OCCN2CCCCCC2)cc1)c1ccc(OC(=O)c2ccccc2)cc1)c1ccc(Cl)cc1`, 45.5%.
As for `CC(=O)Nc1sc2c(c1-c1nc3ccccc3s1)CNC2`, the growth is -3.09% (active).
As for `O=C(N/N=C\c1cc(Br)cc(Br)c1O)N/N=C/c1cc(Br)cc(Br)c1O`, the growth was 57.7%.
In the case of `c1ccc2cc(Cn3cc[n+](Cc4ccc5ccccc5c4)c3)ccc2c1` it was -23.7% (active); in that of `CC(C)[C@H](NC(=O)Cn1cc(C(=O)O)nn1)C(=O)O`, 98.9%.
In the case of `NC(N)=N/N=C/c1cccc(Br)c1` it was 87%; in that of `COc1cc(C(=O)/C=C/c2c(-c3cccs3)nc3sc(C)cn23)cc(OC)c1OC`, -4.34% (active); in that of `CC(=O)N(C)N=Nc1ccc(C)cc1`, 104%.
In the case of `O=C(c1ccc(Cl)cc1)C1[C@H](c2ccc(Cl)cc2)[C@@H](c2ccccc2)NC12C(=O)Nc1ccc(Br)cc12` (stereo not given in full) it was 45.8%; in that of `CCOc1ccc(-n2nc(C(=O)Nc3cc(OC)c(OC)c(OC)c3)nc2-c2cc(OC)c(OC)c(OC)c2)cc1`, 82%; in that of `COc1ccc2nc(-c3ccc(-c4noc(-c5cc(OC)c(OC)c(OC)c5)n4)cc3)[nH]c2c1`, 68.2%.
Regarding `Cn1nc(Nc2ccccc2)c(C(=O)NN)c1N`, the growth was 100%.
